In the supplement of paper PMC10849652:
Targets with a hit are over-represented here; the source holds about 8,800 in all. About 0.5% of all pairs of compound and target were hits.

How the values were obtained:
Test in all cases: log2 fold change, soluble protein after heating vs DMSO (PISA); higher = thermal stabilisation; K562 lysate, 10 uM; active = over 0.2 and 3.5 SD of the protein, either way, in both replicates (recomputed)
ibrutinib = compound: C=CC(=O)N1CCC[C@@H](n2nc(-c3ccc(Oc4ccccc4)cc3)c3c(N)ncnc32)C1 [ibrutinib]
In short: (§1)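 K562 pellets were dounce-homogenised in PBS pH 7.4 with 1 mM MgCl2, and the crude extract at 1 mg/mL protein was treated with 10 μM compound for 30 min. Aliquots were heated for 3 min across 48°C-58°C, pooled, and brought to 0.5% NP-40 at 4°C; soluble protein was the supernatant after 21,000xg for 90 min. Soluble protein was quantified by TMTpro 16plex LC-MS/MS with channel sums equalised, and reported as log2 fold change in thermal stability against DMSO controls, with values from duplicates.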

[1] = compound: CC(=O)c1cnc2ccc(-c3cc(Cl)c(O)c(Cl)c3)nc2c1N[C@H]1CC[C@H](CN(C)C)CC1
In short: as §1

ralimetinib = compound: CC(C)(C)Cn1c(N)nc2ccc(-c3[nH]c(C(C)(C)C)nc3-c3ccc(F)cc3)nc21 [ralimetinib]
In short: as §1

[2] = compound: CC(C)(O)CC(=O)NCCn1ccc2ncnc(Nc3ccc(Oc4cccc(C(F)(F)F)c4)c(Cl)c3)c21
In short: as §1

[3] = compound: CC(C)C1=C2N=C(C=C(N2N=C1)NCC3=CC=CC=C3)NCCCCCCN
In short: as §1

[4] = compound: CC1=C(C(CC(=O)N1)C2=CC=C(C=C2)C(F)(F)F)C(=O)NC3=C(C=C4C(=C3)C=NN4)F
In short: as §1

[5] = compound: CC1=C(C2=C(C=C1)C(=O)C3=CC=CC=C3N2CCCN)C
In short: as §1

[6] = compound: CC1=C(C=C(C=C1)NC(=O)C2=CC(=CC=C2)C(C)(C)C#N)NC3=CC4=C(C=C3)N=CN(C4=O)C
In short: as §1

[7] = compound: CC1=C(C=C(C=C1)NC(=O)C2=CC(=CC=C2)N(C)C)NC(=O)C3=CC=C(C=C3)O
In short: as §1

[8] = compound: CC1=CC=C(C=C1)SC2=C3C=C(SC3=CN=C2)C(=O)N
In short: as §1

vemurafenib = compound: CCCS(=O)(=O)Nc1ccc(F)c(C(=O)c2c[nH]c3ncc(-c4ccc(Cl)cc4)cc23)c1F [vemurafenib]
In short: as §1

[9] = compound: CCCS(=O)(=O)Nc1ccc(F)c(C(=O)c2c[nH]c3ncc(Cl)cc23)c1F
In short: as §1

barasertib = compound: CCN(CCCOc1ccc2c(Nc3cc(CC(=O)Nc4cccc(F)c4)[nH]n3)ncnc2c1)CCOP(=O)(O)O [barasertib]
In short: as §1

[10] = compound: CC[C@@H]1C(=O)N(C)c2cnc(Nc3ccc(C(=O)NC4CCN(C)CC4)cc3OC)nc2N1C1CCCC1
In short: as §1

volasertib = compound: CC[C@@H]1C(=O)N(C)c2cnc(Nc3ccc(C(=O)N[C@H]4CC[C@H](N5CCN(CC6CC6)CC5)CC4)cc3OC)nc2N1C(C)C [volasertib]
In short: as §1

[11] = compound: CCn1c(C(=O)N(C2CC2)C2CC2)cc2c3c(ncn3C)c(Nc3cc(C)n(C)n3)nc21
In short: as §1

[12] = compound: CCn1cc(-c2ccnc3[nH]c(-c4cccc(CN(C)C)c4)cc23)c(-c2ccc(NC(=O)N(C)C)cc2)n1
In short: as §1

[13] = compound: CN1CCC(CNc2ccc3ncc(-c4cccc(OC(F)(F)F)c4)n3n2)CC1
In short: as §1

saracatinib = compound: CN1CCN(CCOc2cc(OC3CCOCC3)c3c(Nc4c(Cl)ccc5c4OCO5)ncnc3c2)CC1 [saracatinib]
In short: as §1

sotrastaurin = compound: CN1CCN(c2nc(C3=C(c4c[nH]c5ccccc45)C(=O)NC3=O)c3ccccc3n2)CC1 [sotrastaurin]
In short: as §1

Measured: log2 fold change

MTFP1 (UniProt Q9UDX5)
Sequence of UniProt Q9UDX5 (Q9UDX5 whole entry, looked up): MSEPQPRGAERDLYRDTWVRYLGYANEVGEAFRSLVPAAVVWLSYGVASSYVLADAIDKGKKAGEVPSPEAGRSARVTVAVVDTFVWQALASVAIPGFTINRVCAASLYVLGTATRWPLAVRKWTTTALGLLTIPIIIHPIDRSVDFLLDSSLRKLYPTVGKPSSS
active: [12] -0.421
inactive: ibrutinib 0.097 | [1] -0.065 | ralimetinib -0.017 | [2] 0.079 | [3] -0.058 | [4] 0.018 | [5] 0.009 | [6] -0.011 | [7] -0.048 | [8] -0.001 | vemurafenib -0.025 | [9] 0.031 | barasertib 0.012 | [10] 0.036 | volasertib 0.041 | [11] 0.061 | [13] 0.041 | saracatinib -0.042 | sotrastaurin 0.004

NCOR1 (UniProt O75376)
Sequence of UniProt O75376 (O75376 whole entry, looked up): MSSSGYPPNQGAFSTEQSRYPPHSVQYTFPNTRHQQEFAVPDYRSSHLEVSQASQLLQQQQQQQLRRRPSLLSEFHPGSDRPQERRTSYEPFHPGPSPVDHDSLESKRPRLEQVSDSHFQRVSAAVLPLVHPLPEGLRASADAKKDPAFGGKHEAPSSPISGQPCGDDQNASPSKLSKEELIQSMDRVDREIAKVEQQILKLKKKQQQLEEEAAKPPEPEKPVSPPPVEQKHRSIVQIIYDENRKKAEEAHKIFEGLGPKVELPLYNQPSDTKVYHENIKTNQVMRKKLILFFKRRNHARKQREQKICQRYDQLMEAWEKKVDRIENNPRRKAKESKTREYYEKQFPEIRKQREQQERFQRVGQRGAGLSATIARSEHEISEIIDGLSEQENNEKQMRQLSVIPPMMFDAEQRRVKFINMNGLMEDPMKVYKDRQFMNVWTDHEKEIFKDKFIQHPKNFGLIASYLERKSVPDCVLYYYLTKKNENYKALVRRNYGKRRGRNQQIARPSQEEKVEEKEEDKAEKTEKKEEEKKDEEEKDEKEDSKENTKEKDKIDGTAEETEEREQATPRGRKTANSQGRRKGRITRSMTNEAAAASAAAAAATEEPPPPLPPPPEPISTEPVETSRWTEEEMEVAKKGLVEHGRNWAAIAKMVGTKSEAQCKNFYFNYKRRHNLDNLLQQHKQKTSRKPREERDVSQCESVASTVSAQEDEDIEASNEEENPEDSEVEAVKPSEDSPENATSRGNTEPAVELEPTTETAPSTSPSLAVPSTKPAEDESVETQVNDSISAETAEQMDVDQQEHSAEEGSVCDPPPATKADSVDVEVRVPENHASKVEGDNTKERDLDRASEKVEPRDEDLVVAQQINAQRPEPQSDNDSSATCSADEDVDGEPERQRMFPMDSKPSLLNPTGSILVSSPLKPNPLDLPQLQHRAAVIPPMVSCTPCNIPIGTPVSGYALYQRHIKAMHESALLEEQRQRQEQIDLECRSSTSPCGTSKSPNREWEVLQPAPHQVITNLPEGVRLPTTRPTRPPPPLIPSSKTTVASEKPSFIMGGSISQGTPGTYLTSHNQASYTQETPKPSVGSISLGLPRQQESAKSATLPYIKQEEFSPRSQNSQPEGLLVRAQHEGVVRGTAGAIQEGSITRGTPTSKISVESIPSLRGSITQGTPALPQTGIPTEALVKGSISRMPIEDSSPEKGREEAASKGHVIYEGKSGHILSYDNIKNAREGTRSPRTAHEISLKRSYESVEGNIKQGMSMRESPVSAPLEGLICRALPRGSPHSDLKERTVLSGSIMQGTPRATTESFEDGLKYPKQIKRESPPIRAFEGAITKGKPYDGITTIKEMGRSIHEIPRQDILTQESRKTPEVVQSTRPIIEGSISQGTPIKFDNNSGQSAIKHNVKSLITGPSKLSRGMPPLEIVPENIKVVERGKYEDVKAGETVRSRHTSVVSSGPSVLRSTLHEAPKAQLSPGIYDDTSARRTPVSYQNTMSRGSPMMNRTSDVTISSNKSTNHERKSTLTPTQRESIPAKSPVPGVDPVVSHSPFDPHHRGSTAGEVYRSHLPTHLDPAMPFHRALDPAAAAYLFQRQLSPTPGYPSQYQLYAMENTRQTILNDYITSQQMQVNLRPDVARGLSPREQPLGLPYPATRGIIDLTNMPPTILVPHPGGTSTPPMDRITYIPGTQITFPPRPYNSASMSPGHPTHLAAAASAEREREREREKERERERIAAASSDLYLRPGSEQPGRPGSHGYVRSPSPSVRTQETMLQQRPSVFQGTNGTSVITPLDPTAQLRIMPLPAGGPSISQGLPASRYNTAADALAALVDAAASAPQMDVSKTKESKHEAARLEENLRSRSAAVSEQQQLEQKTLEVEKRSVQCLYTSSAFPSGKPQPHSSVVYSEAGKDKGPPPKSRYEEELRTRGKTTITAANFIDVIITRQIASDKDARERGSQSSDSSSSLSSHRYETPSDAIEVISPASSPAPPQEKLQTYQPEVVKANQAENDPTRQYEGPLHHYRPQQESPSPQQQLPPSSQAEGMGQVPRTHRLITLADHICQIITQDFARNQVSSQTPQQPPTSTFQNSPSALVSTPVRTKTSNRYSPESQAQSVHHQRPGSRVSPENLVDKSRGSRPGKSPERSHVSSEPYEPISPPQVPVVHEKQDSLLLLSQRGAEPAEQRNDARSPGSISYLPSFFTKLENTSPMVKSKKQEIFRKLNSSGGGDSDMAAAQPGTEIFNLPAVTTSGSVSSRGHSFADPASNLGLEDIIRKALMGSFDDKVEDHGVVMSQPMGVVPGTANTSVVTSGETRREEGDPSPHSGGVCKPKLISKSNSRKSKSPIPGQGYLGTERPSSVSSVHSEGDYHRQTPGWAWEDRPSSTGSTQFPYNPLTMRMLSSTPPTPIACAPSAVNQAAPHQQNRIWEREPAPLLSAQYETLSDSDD
inactive: ibrutinib 0.002 | [1] 0.015 | ralimetinib 0.021 | [2] -0.033 | [3] 0.014 | [4] 0.026 | [5] -0.026 | [6] 0 | [7] -0.006 | [8] -0.005 | vemurafenib -0.005 | [9] -0.01 | barasertib 0.018 | [10] 0.043 | volasertib 0.002 | [11] -0.014 | [12] -0.002 | [13] -0.033 | saracatinib 0.006 | sotrastaurin 0.006

OSBP (UniProt P22059)
inactive: ibrutinib -0.007 | [1] 0.003 | ralimetinib -0.019 | [2] -0.007 | [3] -0.19 | [4] 0.018 | [5] 0.04 | [6] -0.103 | [7] 0.011 | [8] -0.003 | vemurafenib -0.052 | [9] -0.007 | barasertib -0.004 | [10] -0.076 | volasertib -0.091 | [11] 0.041 | [12] -0.045 | [13] -0.032 | saracatinib 0.011 | sotrastaurin 0.026

NMT1 (UniProt P30419)
inactive: ibrutinib -0.045 | [1] 0.005 | ralimetinib -0.001 | [2] 0.014 | [3] 0.022 | [4] -0.011 | [5] -0.009 | [6] -0.01 | [7] 0.017 | [8] 0.001 | vemurafenib 0.024 | [9] 0.016 | barasertib -0.025 | [10] 0.014 | volasertib -0.002 | [11] 0.01 | [12] -0.04 | [13] 0.001 | saracatinib 0.003 | sotrastaurin 0.025

OLA1 (UniProt Q9NTK5)
Sequence of UniProt Q9NTK5 (Q9NTK5 whole entry, looked up): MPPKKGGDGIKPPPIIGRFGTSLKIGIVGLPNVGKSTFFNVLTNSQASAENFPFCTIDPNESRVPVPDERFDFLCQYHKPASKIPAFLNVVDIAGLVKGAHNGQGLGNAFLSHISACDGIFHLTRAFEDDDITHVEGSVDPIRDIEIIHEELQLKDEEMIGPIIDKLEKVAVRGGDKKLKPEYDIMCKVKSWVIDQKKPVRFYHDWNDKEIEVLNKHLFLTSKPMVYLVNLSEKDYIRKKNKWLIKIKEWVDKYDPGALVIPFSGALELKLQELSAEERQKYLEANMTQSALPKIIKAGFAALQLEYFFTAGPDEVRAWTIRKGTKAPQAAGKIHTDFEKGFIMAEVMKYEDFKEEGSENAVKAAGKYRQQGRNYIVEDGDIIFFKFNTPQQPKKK
inactive: ibrutinib 0.009 | [1] -0.002 | ralimetinib 0.015 | [2] 0.03 | [3] 0.02 | [4] -0.023 | [5] 0.023 | [6] -0.004 | [7] 0.029 | [8] 0.014 | vemurafenib 0.025 | [9] 0.001 | barasertib 0.012 | [10] -0.047 | volasertib -0.029 | [11] 0.04 | [12] -0.135 | [13] 0.035 | saracatinib -0.003 | sotrastaurin 0.026

NOC2L (UniProt Q9Y3T9)
inactive: ibrutinib -0.047 | [1] 0.015 | ralimetinib 0.047 | [2] -0.005 | [3] 0.026 | [4] 0.014 | [5] -0.074 | [6] -0.02 | [7] 0.021 | [8] 0.014 | vemurafenib 0.04 | [9] 0.021 | barasertib 0.028 | [10] -0.029 | volasertib -0.035 | [11] 0.006 | [12] -0.079 | [13] -0.016 | saracatinib -0.078 | sotrastaurin 0.05

NUB1 (UniProt Q9Y5A7)
inactive: ibrutinib -0.001 | [1] 0.022 | ralimetinib -0.003 | [2] 0.018 | [3] -0.027 | [4] 0.014 | [5] -0.009 | [6] -0.028 | [7] 0.008 | [8] 0.02 | vemurafenib -0.007 | [9] 0.011 | barasertib 0.028 | [10] -0.052 | volasertib -0.056 | [11] 0 | [12] 0.008 | [13] -0.048 | saracatinib -0.009 | sotrastaurin 0.021

MYH11 isoform 2 (UniProt P35749)
inactive: ibrutinib -0.051 | [1] -0.011 | ralimetinib -0.094 | [2] -0.043 | [3] 0.013 | [4] -0.019 | [5] -0.007 | [6] -0.043 | [7] 0 | [8] -0.004 | vemurafenib 0.027 | [9] 0.016 | barasertib 0.016 | [10] -0.011 | volasertib -0.025 | [11] 0.091 | [13] -0.033 | saracatinib 0.029 | sotrastaurin 0.002
active: [12] 0.25

MYO1C (UniProt O00159)
inactive: ibrutinib 0.037 | [1] 0.031 | ralimetinib 0.075 | [2] -0.032 | [3] -0.009 | [4] -0.03 | [5] 0.017 | [7] 0.021 | [8] 0.06 | vemurafenib -0.016 | [9] 0.039 | barasertib -0.012 | [10] -0.042 | volasertib -0.046 | [11] 0.101 | [12] -0.025 | [13] -0.018 | saracatinib -0.019 | sotrastaurin 0.028
active: [6] -0.292

MRPS18A isoform 2 (UniProt Q9NVS2)
inactive: ibrutinib -0.015 | [1] 0.006 | ralimetinib -0.015 | [2] -0.002 | [3] -0.046 | [4] 0.034 | [5] -0.131 | [6] 0.016 | [7] 0.043 | [8] -0.003 | vemurafenib 0.073 | [9] 0.03 | barasertib 0.037 | [10] 0.073 | volasertib -0.019 | [11] -0.04 | [13] -0.121 | saracatinib -0.042 | sotrastaurin 0.036
active: [12] 0.306

MT-ND1 (UniProt P03886)
inactive: ibrutinib 0.032 | [1] -0.006 | ralimetinib 0.061 | [2] -0.101 | [3] -0.052 | [4] 0.056 | [5] -0.007 | [6] 0.055 | [7] -0.005 | [8] 0.088 | vemurafenib -0.074 | [9] 0.012 | barasertib 0.056 | [10] -0.068 | volasertib -0.04 | [11] -0.096 | [12] -0.355 | [13] 0.066 | saracatinib 0.075 | sotrastaurin 0.038

PANK4 (UniProt Q9NVE7)
Sequence of UniProt Q9NVE7 (Q9NVE7 whole entry, looked up): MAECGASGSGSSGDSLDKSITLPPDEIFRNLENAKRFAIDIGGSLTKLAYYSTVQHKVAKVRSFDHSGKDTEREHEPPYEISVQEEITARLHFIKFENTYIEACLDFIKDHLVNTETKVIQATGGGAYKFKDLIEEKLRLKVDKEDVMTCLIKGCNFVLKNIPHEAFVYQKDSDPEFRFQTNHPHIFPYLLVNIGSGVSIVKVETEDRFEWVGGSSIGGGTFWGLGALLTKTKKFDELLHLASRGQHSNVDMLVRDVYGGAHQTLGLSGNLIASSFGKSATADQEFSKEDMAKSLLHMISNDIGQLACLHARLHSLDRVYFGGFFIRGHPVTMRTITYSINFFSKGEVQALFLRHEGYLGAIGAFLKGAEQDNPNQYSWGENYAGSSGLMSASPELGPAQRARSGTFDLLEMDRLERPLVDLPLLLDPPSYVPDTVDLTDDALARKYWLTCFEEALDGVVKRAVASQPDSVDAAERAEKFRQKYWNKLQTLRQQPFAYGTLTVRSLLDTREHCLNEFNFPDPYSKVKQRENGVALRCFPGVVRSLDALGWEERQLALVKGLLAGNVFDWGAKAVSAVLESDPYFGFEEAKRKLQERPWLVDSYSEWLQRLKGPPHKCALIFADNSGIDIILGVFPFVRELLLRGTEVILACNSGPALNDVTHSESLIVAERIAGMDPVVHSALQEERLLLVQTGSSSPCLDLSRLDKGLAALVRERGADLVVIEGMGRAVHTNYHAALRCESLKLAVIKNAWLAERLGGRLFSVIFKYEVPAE
inactive: ibrutinib 0.039 | [1] 0.001 | ralimetinib 0.023 | [2] -0.008 | [3] 0.036 | [4] -0.01 | [5] -0.024 | [6] -0.001 | [7] -0.005 | [8] -0.005 | vemurafenib 0.026 | [9] 0.011 | barasertib 0.054 | [10] -0.051 | volasertib -0.091 | [11] 0.003 | [12] -0.136 | [13] 0.077 | saracatinib 0.001 | sotrastaurin 0.012

NTPCR (UniProt Q9BSD7)
inactive: ibrutinib -0.004 | [1] 0.002 | ralimetinib 0.014 | [2] 0 | [3] 0.022 | [4] 0.018 | [5] 0.014 | [6] -0.002 | [7] 0.066 | [8] -0.001 | vemurafenib 0.055 | [9] -0.001 | barasertib 0.016 | [10] 0.005 | volasertib -0.066 | [11] 0.032 | [12] -0.038 | [13] -0.021 | saracatinib -0.009 | sotrastaurin 0.011

NUP133 (UniProt Q8WUM0)
Sequence of UniProt Q8WUM0 (Q8WUM0 whole entry, looked up): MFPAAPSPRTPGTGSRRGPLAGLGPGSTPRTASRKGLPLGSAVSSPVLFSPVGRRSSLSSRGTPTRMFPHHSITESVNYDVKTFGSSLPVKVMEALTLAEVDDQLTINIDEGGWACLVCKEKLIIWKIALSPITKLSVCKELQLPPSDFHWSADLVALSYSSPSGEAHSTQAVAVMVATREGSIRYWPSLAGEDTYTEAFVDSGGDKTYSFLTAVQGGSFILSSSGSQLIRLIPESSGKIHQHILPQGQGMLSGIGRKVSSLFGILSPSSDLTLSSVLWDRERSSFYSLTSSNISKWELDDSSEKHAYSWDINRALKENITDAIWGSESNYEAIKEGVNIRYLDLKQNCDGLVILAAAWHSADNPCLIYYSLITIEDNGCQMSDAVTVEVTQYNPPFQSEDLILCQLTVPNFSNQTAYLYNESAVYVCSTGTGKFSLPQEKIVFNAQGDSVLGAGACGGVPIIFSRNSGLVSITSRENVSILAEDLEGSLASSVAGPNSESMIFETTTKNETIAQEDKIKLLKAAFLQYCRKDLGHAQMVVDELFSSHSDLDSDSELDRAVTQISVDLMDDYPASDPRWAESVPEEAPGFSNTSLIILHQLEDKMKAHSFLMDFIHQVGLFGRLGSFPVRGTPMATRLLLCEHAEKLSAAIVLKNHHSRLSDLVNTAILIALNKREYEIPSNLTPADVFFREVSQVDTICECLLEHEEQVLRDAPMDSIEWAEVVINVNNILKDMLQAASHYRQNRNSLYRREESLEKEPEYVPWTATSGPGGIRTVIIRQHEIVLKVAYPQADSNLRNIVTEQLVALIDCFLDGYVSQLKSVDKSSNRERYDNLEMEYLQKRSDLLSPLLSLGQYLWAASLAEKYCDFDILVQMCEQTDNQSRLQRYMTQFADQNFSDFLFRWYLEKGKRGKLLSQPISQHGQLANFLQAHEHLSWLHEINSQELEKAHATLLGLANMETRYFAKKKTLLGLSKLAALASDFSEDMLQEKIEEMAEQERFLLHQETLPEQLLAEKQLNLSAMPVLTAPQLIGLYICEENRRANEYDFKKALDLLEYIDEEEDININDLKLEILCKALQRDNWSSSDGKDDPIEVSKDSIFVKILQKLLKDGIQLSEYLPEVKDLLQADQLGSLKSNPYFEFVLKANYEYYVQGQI
inactive: ibrutinib 0.016 | [1] -0.015 | ralimetinib 0.006 | [2] 0.045 | [3] -0.01 | [4] 0.064 | [5] -0.02 | [6] 0.01 | [7] 0.009 | [8] -0.002 | vemurafenib 0.009 | [9] 0.014 | barasertib 0.01 | [10] -0.028 | volasertib -0.081 | [11] 0.05 | [12] -0.047 | [13] 0.04 | saracatinib 0.014 | sotrastaurin 0.038

MYCBP (UniProt Q99417)
Sequence of UniProt Q99417 (Q99417 whole entry, looked up): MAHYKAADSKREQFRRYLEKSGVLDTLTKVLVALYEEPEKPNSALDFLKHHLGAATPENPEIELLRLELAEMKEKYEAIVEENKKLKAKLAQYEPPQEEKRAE
active: [12] -0.589
inactive: ibrutinib 0.188 | [1] -0.009 | ralimetinib 0.021 | [2] -0.04 | [3] 0.002 | [4] -0.007 | [5] -0.017 | [6] 0.032 | [7] -0.002 | [8] -0.009 | vemurafenib -0.001 | [9] 0 | barasertib 0.16 | [10] -0.003 | volasertib 0.044 | [11] -0.007 | [13] 0.189 | saracatinib 0.021 | sotrastaurin 0.035

NNT (UniProt Q13423)
inactive: ibrutinib 0.012 | [1] -0.016 | ralimetinib -0.095 | [2] -0.01 | [3] -0.05 | [4] -0.011 | [5] -0.019 | [6] -0.007 | [7] 0.01 | [8] -0.009 | vemurafenib 0.012 | [9] -0.015 | barasertib 0.013 | [10] 0.022 | volasertib 0.031 | [11] -0.004 | [12] 0.041 | [13] -0.004 | saracatinib -0.025 | sotrastaurin -0.024
